{"source": "the supplement of paper PMC12494721", "note": "Counter-ions that a name gives are not always drawn.", "data": [{"system": "Escherichia coli IAI1", "assay": "growth (OD595) fold change vs plate DMSO controls (fold change (ratio)); higher = more growth", "conditions": "incubation time: 27 h, anaerobic, 37 °C", "method_in_brief": "(§1)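 The reported measure is growth: the fold change against the median of DMSO controls on the plate. Absorbance at 595 nm from anaerobic 96-well mGAM cultures grown for 27 h at 37 °C was blank-subtracted, corrected for background with 20 µM compound solutions in water, and converted to OD with a calibration factor of 5. Fold changes above 1.5 appear as NA, and values are the mean of 2 biological replicates.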", "values": [{"molecule": "Cn1cc(C(=O)Nc2ccc(F)cc2-c2ccc(Cl)c(Cl)c2)c(C(F)F)n1", "note": "(20 µM)", "growth": 1}, {"molecule": "Nc1nc(=O)[nH]cc1F", "note": "[Flucytosine] (20 µM)", "growth": 0.897}, {"molecule": "O=c1oc2cc(O)ccc2s1", "note": "[Tioxolone] (20 µM)", "growth": 1.01}, {"molecule": "CCN1C(=O)NC(c2ccccc2)C1=O", "note": "(stereo unspecified) [Ethotoin] (20 µM)", "growth": 0.999}, {"molecule": "C=C1/C(=C\\C=C2/CCC[C@]3(C)[C@@H]([C@H](C)/C=C/[C@@H](O)C4CC4)CC[C@@H]23)C[C@@H](O)C[C@@H]1O", "note": "[Calcipotriene] (20 µM)", "growth": 0.96}, {"molecule": "COc1ccc([C@@H]2Sc3ccccc3N(CCN(C)C)C(=O)[C@@H]2OC(C)=O)cc1", "note": "[Diltiazem hydrochloride] (20 µM)", "growth": 1.02}, {"molecule": "N#Cc1ccc(C(c2ccc(C#N)cc2)n2cncn2)cc1", "note": "[Letrozole] (20 µM)", "growth": 1.02}, {"molecule": "Clc1ccc(CSC(Cn2ccnc2)c2ccc(Cl)cc2Cl)cc1", "note": "(stereo unspecified) [Sulconazole nitrate] (20 µM)", "growth": 1.05}, {"molecule": "NC(=O)c1ncn([C@@H]2O[C@H](CO)[C@@H](O)[C@H]2O)n1", "note": "[Ribavirin] (20 µM)", "growth": 0.988}, {"molecule": "CC(C)NCC(O)c1cc(O)cc(O)c1", "note": "(stereo unspecified) [Metaproterenol sulfate] (20 µM)", "growth": 1.03}, {"molecule": "Cc1ccccc1C(=O)Nc1ccc(C(=O)N2CCCC(O)c3cc(Cl)ccc32)c(C)c1", "note": "(stereo unspecified) [Tolvaptan] (20 µM)", "growth": 0.991}, {"molecule": "CC(C)(C)NC(=O)[C@H]1CC[C@H]2[C@@H]3CC[C@H]4NC(=O)C=C[C@]4(C)[C@H]3CC[C@]12C", "note": "[Finasteride] (20 µM)", "growth": 0.998}, {"molecule": "O=c1n(CCCN2CCN(c3cccc(Cl)c3)CC2)nc2ccccn12", "note": "[Trazodone hydrochloride] (20 µM)", "growth": 0.982}, {"molecule": "NNc1nncc2ccccc12", "note": "[Hydralazine hydrochloride] (20 µM)", "growth": 0.997}, {"molecule": "CN(C/C=C/c1ccccc1)Cc1cccc2ccccc12", "note": "[Naftifine hydrochloride] (20 µM)", "growth": 1.21}, {"molecule": "N=c1nc(N2CCCCC2)cc(N)n1O", "note": "[Minoxidil] (20 µM)", "growth": 0.963}, {"molecule": "C=CC[C@@H]1/C=C(\\C)C[C@H](C)C[C@H](OC)[C@H]2O[C@@](O)(C(=O)C(=O)N3CCCC[C@H]3C(=O)O[C@H](/C(C)=C/[C@@H]3CC[C@@H](O)[C@H](OC)C3)[C@H](C)[C@@H](O)CC1=O)[C@H](C)C[C@@H]2OC", "note": "[Tacrolimus Monohydrate] (20 µM)", "growth": 1.04}]}, {"system": "Klebsiella aerogenes DSM 30053", "assay": "growth (OD595) fold change vs plate DMSO controls (fold change (ratio)); higher = more growth", "conditions": "incubation time: 27 h, anaerobic, 37 °C", "method_in_brief": "as §1", "values": [{"molecule": "CN(C(=O)CN(CCO)CC(=O)N(C)C(C)(C)Cc1ccccc1)C(C)(C)Cc1ccccc1", "note": "[Oxethazaine] (20 µM)", "growth": 1}, {"molecule": "CCCCC(CC)CN1C(=O)[C@@H]2[C@H](C1=O)[C@@H]1C=C[C@H]2C1", "note": "(mixture of isomers) (20 µM)", "growth": 1.06}, {"molecule": "CC(=O)OCC1=C(C(=O)O)N2C(=O)[C@@H](NC(=O)Cc3cccs3)[C@H]2SC1", "note": "[Cephalothin sodium salt] (20 µM)", "growth": 1.11}, {"molecule": "Cc1cc(CC(=O)O)n(C)c1C(=O)c1ccc(Cl)cc1", "note": "[Zomepirac sodium salt] (20 µM)", "growth": 0.981}, {"molecule": "CC(CNC1CCCCC1)OC(=O)c1ccccc1", "note": "(stereo unspecified) [Hexylcaine hydrochloride] (20 µM)", "growth": 1.01}, {"molecule": "CC(C)n1c(/C=C/C(O)CC(O)CC(=O)O)c(-c2ccc(F)cc2)c2ccccc21", "note": "(stereo unspecified) [Fluvastatin sodium salt] (20 µM)", "growth": 0.987}, {"molecule": "CCCc1cc(=O)[nH]c(=S)[nH]1", "note": "[Propylthiouracil] (20 µM)", "growth": 0.995}, {"molecule": "CC(=O)Nc1ccc(OCC(O)CNC(C)C)cc1", "note": "(stereo unspecified) [Practolol] (20 µM)", "growth": 1}, {"molecule": "C[C@@H]1O[C@@H](O[C@H]2[C@H](Oc3cc(O)c(C(=O)CCc4ccc(O)cc4)c(O)c3)O[C@H](CO)[C@@H](O)[C@@H]2O)[C@H](O)[C@H](O)[C@H]1O", "note": "[Naringin Dihydrochalcone] (50 µM)", "growth": 1.05}, {"molecule": "Nc1cc(-c2ccncc2)c[nH]c1=O", "note": "[Amrinone] (20 µM)", "growth": 1.02}, {"molecule": "CC#CCn1c(N2CCC[C@@H](N)C2)nc2c1c(=O)n(Cc1nc(C)c3ccccc3n1)c(=O)n2C", "note": "[Linagliptin] (20 µM)", "growth": 0.993}, {"molecule": "CCOc1ccc2c(c1)C(C)=CC(C)(C)N2", "note": "[Ethoxyquin] (20 µM)", "growth": 1.01}, {"molecule": "Cn1c(=O)c2c(ncn2C)n(C)c1=O", "note": "[Caffeine] (20 µM)", "growth": 0.977}, {"molecule": "C[C@]12CC[C@@H]3c4ccc(O)cc4CC[C@H]3[C@@H]1CC[C@@H]2O", "note": "[Estradiol-17 beta] (20 µM)", "growth": 1.14}, {"molecule": "CC(=O)OCC(=O)[C@@]12OC3(CCCC3)O[C@@H]1C[C@H]1[C@@H]3CCC4=CC(=O)C=C[C@]4(C)[C@@]3(F)[C@@H](O)C[C@@]12C", "note": "[Amcinonide] (20 µM)", "growth": 1.02}, {"molecule": "OCCN1CCN(CCCN2c3ccccc3C=Cc3ccccc32)CC1", "note": "[Opipramol dihydrochloride] (20 µM)", "growth": 0.983}, {"molecule": "CC(C)[N+](C)(CCOC(=O)C1c2ccccc2Oc2ccccc21)C(C)C", "note": "[Propantheline bromide] (20 µM)", "growth": 1}, {"molecule": "C[C@H](O)[C@H](O)[C@H]1CNc2[nH]c(N)nc(=O)c2N1", "note": "[Sapropterin dihydrochloride] (20 µM)", "growth": 0.928}, {"molecule": "CCN(CC)CCNC(=O)c1cc(S(C)(=O)=O)ccc1OC", "note": "[Tiapride hydrochloride] (20 µM)", "growth": 0.715}, {"molecule": "CNCCCN1c2ccccc2CCc2ccccc21", "note": "[Desipramine hydrochloride] (20 µM)", "growth": 0.971}, {"molecule": "COc1ccccc1OCC(O)CN1CCN(CC(=O)Nc2c(C)cccc2C)CC1", "note": "(stereo unspecified) [Ranolazine] (20 µM)", "growth": 1.13}, {"molecule": "CC(=O)c1ccc2c(c1)N(CCCN1CCC(CCO)CC1)c1ccccc1S2", "note": "[Piperacetazine] (20 µM)", "growth": 0.138}, {"molecule": "Cn1cc(C(=O)Nc2ccc(F)cc2-c2ccc(Cl)c(Cl)c2)c(C(F)F)n1", "note": "(20 µM)", "growth": 0.972}, {"molecule": "Nc1nc(=O)[nH]cc1F", "note": "[Flucytosine] (20 µM)", "growth": 0.986}, {"molecule": "O=c1oc2cc(O)ccc2s1", "note": "[Tioxolone] (20 µM)", "growth": 0.979}, {"molecule": "CCN1C(=O)NC(c2ccccc2)C1=O", "note": "(stereo unspecified) [Ethotoin] (20 µM)", "growth": 0.982}, {"molecule": "C=C1/C(=C\\C=C2/CCC[C@]3(C)[C@@H]([C@H](C)/C=C/[C@@H](O)C4CC4)CC[C@@H]23)C[C@@H](O)C[C@@H]1O", "note": "[Calcipotriene] (20 µM)", "growth": 1.02}, {"molecule": "COc1ccc([C@@H]2Sc3ccccc3N(CCN(C)C)C(=O)[C@@H]2OC(C)=O)cc1", "note": "[Diltiazem hydrochloride] (20 µM)", "growth": 0.994}, {"molecule": "N#Cc1ccc(C(c2ccc(C#N)cc2)n2cncn2)cc1", "note": "[Letrozole] (20 µM)", "growth": 0.996}, {"molecule": "Clc1ccc(CSC(Cn2ccnc2)c2ccc(Cl)cc2Cl)cc1", "note": "(stereo unspecified) [Sulconazole nitrate] (20 µM)", "growth": 0.995}, {"molecule": "NC(=O)c1ncn([C@@H]2O[C@H](CO)[C@@H](O)[C@H]2O)n1", "note": "[Ribavirin] (20 µM)", "growth": 0.979}, {"molecule": "CC(C)NCC(O)c1cc(O)cc(O)c1", "note": "(stereo unspecified) [Metaproterenol sulfate] (20 µM)", "growth": 1.02}, {"molecule": "Cc1ccccc1C(=O)Nc1ccc(C(=O)N2CCCC(O)c3cc(Cl)ccc32)c(C)c1", "note": "(stereo unspecified) [Tolvaptan] (20 µM)", "growth": 0.985}, {"molecule": "CC(C)(C)NC(=O)[C@H]1CC[C@H]2[C@@H]3CC[C@H]4NC(=O)C=C[C@]4(C)[C@H]3CC[C@]12C", "note": "[Finasteride] (20 µM)", "growth": 1.05}, {"molecule": "O=c1n(CCCN2CCN(c3cccc(Cl)c3)CC2)nc2ccccn12", "note": "[Trazodone hydrochloride] (20 µM)", "growth": 0.987}, {"molecule": "NNc1nncc2ccccc12", "note": "[Hydralazine hydrochloride] (20 µM)", "growth": 1}, {"molecule": "CN(C/C=C/c1ccccc1)Cc1cccc2ccccc12", "note": "[Naftifine hydrochloride] (20 µM)", "growth": 0.994}, {"molecule": "N=c1nc(N2CCCCC2)cc(N)n1O", "note": "[Minoxidil] (20 µM)", "growth": 1.03}, {"molecule": "C=CC[C@@H]1/C=C(\\C)C[C@H](C)C[C@H](OC)[C@H]2O[C@@](O)(C(=O)C(=O)N3CCCC[C@H]3C(=O)O[C@H](/C(C)=C/[C@@H]3CC[C@@H](O)[C@H](OC)C3)[C@H](C)[C@@H](O)CC1=O)[C@H](C)C[C@@H]2OC", "note": "[Tacrolimus Monohydrate] (20 µM)", "growth": 1.02}]}]}
